# Experiments:
# Experiment in all cases: protein-binding microarray (PBM); PBM: ~300 nM protein, 6 mM HEPES pH 7.8, 80 mM KCl, 0.5 mM EDTA, 0.5 mM EGTA, 6% glycerol, 35 ng/ul poly-dIdC, 1% milk, 1 h, room temperature; Ap Aiptasia and Nv Nematostella (sea anemones) / Co Capsaspora / Aq Amphimedon (sponge) / Dm Drosophila / Hu human; RHD is the Rel homology domain; high values mean tight binding
# Conditions in all cases: dsDNA, one strand shown
# GST-Ap-NF-kB RHD = target: T1, GST-Ap-NF-kB RHD (Exaiptasia pallida (Aiptasia), UniProt A0A913YAJ5 2-422)
# T1 sequence: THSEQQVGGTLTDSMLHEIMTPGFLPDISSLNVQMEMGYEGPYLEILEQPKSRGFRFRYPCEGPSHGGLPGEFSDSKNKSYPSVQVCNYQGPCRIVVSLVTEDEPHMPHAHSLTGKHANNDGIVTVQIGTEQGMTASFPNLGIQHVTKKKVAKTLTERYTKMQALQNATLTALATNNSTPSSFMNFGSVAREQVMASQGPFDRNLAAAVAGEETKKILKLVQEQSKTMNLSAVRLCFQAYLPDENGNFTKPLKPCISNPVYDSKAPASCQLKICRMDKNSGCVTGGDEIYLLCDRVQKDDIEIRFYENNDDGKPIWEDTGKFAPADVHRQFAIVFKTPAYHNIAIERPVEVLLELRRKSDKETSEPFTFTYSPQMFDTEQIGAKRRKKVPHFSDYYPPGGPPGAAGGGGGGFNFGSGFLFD
# [1] = target: T2, GST-Nv-NF-kB (Cys allele) (Nematostella vectensis, UniProt E5G601 2-411)
# T2 sequence: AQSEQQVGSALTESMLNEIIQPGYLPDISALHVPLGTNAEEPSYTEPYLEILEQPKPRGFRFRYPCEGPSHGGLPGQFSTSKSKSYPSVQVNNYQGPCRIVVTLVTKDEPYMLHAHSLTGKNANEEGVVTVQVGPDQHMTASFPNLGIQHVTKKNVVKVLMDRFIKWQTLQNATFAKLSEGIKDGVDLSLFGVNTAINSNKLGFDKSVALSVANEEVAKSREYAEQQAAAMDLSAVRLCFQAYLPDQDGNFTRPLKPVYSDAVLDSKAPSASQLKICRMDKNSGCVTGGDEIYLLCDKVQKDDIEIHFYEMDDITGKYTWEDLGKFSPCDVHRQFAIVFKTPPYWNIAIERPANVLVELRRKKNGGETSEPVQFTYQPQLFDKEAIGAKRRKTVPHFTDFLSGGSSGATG
# GST-Co-NF-kB = target: T3, GST-Co-NF-kB (Capsaspora owczarzaki, UniProt F1ARL5 200-546)
# T3 sequence: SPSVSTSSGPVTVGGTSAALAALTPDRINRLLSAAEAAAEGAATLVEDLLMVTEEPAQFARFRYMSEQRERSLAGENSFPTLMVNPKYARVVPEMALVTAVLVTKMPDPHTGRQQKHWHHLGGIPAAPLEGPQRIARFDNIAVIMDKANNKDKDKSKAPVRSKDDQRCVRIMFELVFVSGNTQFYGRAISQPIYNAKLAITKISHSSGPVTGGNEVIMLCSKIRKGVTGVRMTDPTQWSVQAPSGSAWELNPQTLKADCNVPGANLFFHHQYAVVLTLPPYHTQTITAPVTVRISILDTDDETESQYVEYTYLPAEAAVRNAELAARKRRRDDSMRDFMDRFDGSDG
# GST-Dm-Relish = target: T4, GST-Dm-Relish (Drosophila melanogaster, UniProt Q94527 99-473)
# T4 sequence: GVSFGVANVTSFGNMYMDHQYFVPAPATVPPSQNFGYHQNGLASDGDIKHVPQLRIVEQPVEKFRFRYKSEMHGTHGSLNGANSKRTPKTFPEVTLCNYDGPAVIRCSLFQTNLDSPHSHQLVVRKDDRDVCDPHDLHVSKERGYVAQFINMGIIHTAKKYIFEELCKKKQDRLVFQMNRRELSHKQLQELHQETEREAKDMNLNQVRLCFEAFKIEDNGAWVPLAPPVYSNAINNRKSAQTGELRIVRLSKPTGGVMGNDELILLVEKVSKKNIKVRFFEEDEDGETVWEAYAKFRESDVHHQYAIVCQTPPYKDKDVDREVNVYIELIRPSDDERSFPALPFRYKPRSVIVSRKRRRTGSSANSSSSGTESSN
# GST-Aq-NF-kB = target: T5, GST-Aq-NF-kB (Amphimedon queenslandica, UniProt A9Y5G7 2-389)
# T5 sequence: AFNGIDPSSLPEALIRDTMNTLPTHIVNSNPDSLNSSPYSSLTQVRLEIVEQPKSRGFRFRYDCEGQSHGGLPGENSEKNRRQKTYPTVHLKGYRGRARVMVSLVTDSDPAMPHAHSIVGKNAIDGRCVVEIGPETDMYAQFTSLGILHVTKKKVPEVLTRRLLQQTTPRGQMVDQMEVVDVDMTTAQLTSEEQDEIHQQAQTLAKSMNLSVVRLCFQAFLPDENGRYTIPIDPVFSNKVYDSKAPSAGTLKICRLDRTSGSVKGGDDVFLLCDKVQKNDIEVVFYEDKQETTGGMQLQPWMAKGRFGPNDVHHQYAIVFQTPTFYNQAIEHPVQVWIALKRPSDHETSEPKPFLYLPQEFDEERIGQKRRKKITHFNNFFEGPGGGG
Sequence,binding signal (GST-Ap-NF-kB RHD) [z-score],binding signal [1] [z-score],binding signal (GST-Co-NF-kB) [z-score],binding signal (GST-Dm-Relish) [z-score],binding signal (GST-Aq-NF-kB) [z-score]
CCGATTAACATCAGAATATCCCATGATGTTAATCGGGTCTTGATTCGCTTGACGCTGCTG,2.05,1.17,1.46,1.8,1.86
CCGATTAACATCAGGGAAAACGATGATGTTAATCGGGTCTTGATTCGCTTGACGCTGCTG,2.75,3.95,3.39,1.18,2.74
CCGATTAACATCAAAACAGTCCCTGATGTTAATCGGGTCTTGATTCGCTTGACGCTGCTG,4.53,5.79,1.26,3.28,6.16
CCGATTAACATCAAACCCCCCCCTGATGTTAATCGGGTCTTGATTCGCTTGACGCTGCTG,7.29,5.16,4.79,6.75,5.35
CCGATTAACATCAGAAGTTTCCCTGATGTTAATCGGGTCTTGATTCGCTTGACGCTGCTG,4.01,5.91,5.14,3.08,6.09
CCGATTAACATCAAGCAATTCCCTGATGTTAATCGGGTCTTGATTCGCTTGACGCTGCTG,3.2,4.28,2.25,1.23,3.57
CCGATTAACATCAGGGCCCCCCCTGATGTTAATCGGGTCTTGATTCGCTTGACGCTGCTG,6.57,4.21,2.89,6.49,7.6
CCGATTAACATCAGGGGAGAAAATGATGTTAATCGGGTCTTGATTCGCTTGACGCTGCTG,4.25,5.5,8.56,2.26,3.89
CCGATTAACATCACCACTTTCCCTGATGTTAATCGGGTCTTGATTCGCTTGACGCTGCTG,3.21,4.07,3.94,1.32,3.11
CCGATTAACATCACTAAATTCCCTGATGTTAATCGGGTCTTGATTCGCTTGACGCTGCTG,3.8,5.35,4.15,3.63,4.56
CCGATTAACATCAAGTCCCCCAATGATGTTAATCGGGTCTTGATTCGCTTGACGCTGCTG,4.26,3.66,3.84,2.8,3.76
CCGATTAACATCAAATTGCCCCCTGATGTTAATCGGGTCTTGATTCGCTTGACGCTGCTG,4.13,3.94,4.71,3.33,4.88
CCGATTAACATCAACTAATTCCCTGATGTTAATCGGGTCTTGATTCGCTTGACGCTGCTG,2.18,4.19,3.13,1.91,3.44
CCGATTAACATCAGGGGGTGTAATGATGTTAATCGGGTCTTGATTCGCTTGACGCTGCTG,3.57,3.16,3.87,3.25,3.21
CCGATTAACATCAGGGGGTCTACTGATGTTAATCGGGTCTTGATTCGCTTGACGCTGCTG,4.22,2.44,1.58,7.11,4.4
CCGATTAACATCACATTCTCCCCTGATGTTAATCGGGTCTTGATTCGCTTGACGCTGCTG,4.7,4.44,6.71,1.55,3.34
CCGATTAACATCAATCTACCCCCTGATGTTAATCGGGTCTTGATTCGCTTGACGCTGCTG,4.86,3.1,7.41,2.3,3.68
CCGATTAACATCAAGTTTACCCCTGATGTTAATCGGGTCTTGATTCGCTTGACGCTGCTG,3.21,2.2,6.61,2.4,2.91
CCGATTAACATCAAATTTCCCGCTGATGTTAATCGGGTCTTGATTCGCTTGACGCTGCTG,3.85,5.17,4.99,2.88,5.22
CCGATTAACATCACCCGGGAAAATGATGTTAATCGGGTCTTGATTCGCTTGACGCTGCTG,2.61,3.28,5.18,1.52,2.6
CCGATTAACATCACTGGGAAAACTGATGTTAATCGGGTCTTGATTCGCTTGACGCTGCTG,1.79,2.36,5.25,1.48,1.81
CCGATTAACATCAGGGGTATACCTGATGTTAATCGGGTCTTGATTCGCTTGACGCTGCTG,4.25,2.43,3.98,4.15,4.94
CCGATTAACATCATGCGGGAAAATGATGTTAATCGGGTCTTGATTCGCTTGACGCTGCTG,2.22,3.71,4.47,1.22,2.76
CCGATTAACATCAGGGAACCCCATGATGTTAATCGGGTCTTGATTCGCTTGACGCTGCTG,3.95,2.07,1.54,10.5,4.59
CCGATTAACATCAAGGGGGGGGCTGATGTTAATCGGGTCTTGATTCGCTTGACGCTGCTG,5.13,3.96,4.65,5.21,4.89
CCGATTAACATCAGGGGGGCACCTGATGTTAATCGGGTCTTGATTCGCTTGACGCTGCTG,4.84,3.13,3.02,3.62,4.5
CCGATTAACATCAAACTCTCCCCTGATGTTAATCGGGTCTTGATTCGCTTGACGCTGCTG,5.13,4.94,6.22,1.21,4.74
